Measurements reported in PubChem BioAssay (Tox21).
Results filed as inconclusive are left out. The source made the active and inactive calls. Unless noted, the call rests on the fitted dose curve; in most records, active means well fitted curve in the direction sought with a large enough effect in the repeat runs; inconclusive means weak or mixed curves; inactive means no such curve, though single readings can be large; an effect the other way counts as inactive or inconclusive.

Legend:
[1] = qHTS RealTime-Glo MT Cell Viability Assay in HepG2 cells - 32 hour (AID 1224877); further: nearly all actives have a fitted effect of over 55% in size
Outline: (§1)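 Cell number in HepG2 cultures estimated from NanoLuc luminescence generated by metabolic reduction of a prosubstrate by living cells. The homogeneous, nonlytic format allowed repeated reads at 0, 8, 16, 24, 32 and 40 h of compound exposure.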

[2] = A CellTox Green Cytotoxicity Assay to monitor cytotoxicity in HepG2 cells - 24 hour (AID 1224878); further: nearly all actives have a fitted effect of over 45% in size
Outline: (§2)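 Continuous culture of HepG2 cells with a membrane-impermeant DNA dye; rising fluorescence marks dead cells. Compound exposure lasted up to 40 h at 37 C, with reads every 8 h from 0 h.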

[3] = A CellTox Green Cytotoxicity Assay to monitor cytotoxicity in HepG2 cells - 40 hour (AID 1224879); further: nearly all actives have a fitted effect of over 40% in size
Outline: as §2

[4] = qHTS RealTime-Glo MT Cell Viability Assay in HEK293 cells - 0 hour (AID 1224880); further: nearly all actives have a fitted effect of over 45% in size; further: potency means the concentration at half of the fitted maximal effect; on activity change, negative = cytotoxicity: top concentration of the series differs between compounds
Outline: (§3)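 qHTS format; HEK293 cells with NanoLuc/prosubstrate reagent, 37 C/5% CO2 for 5 h pre-dosing; compounds 23 nL in DMSO; luminescence at each time point reflects viable cells.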

[5] = A CellTox Green Cytotoxicity Assay to monitor cytotoxicity in HEK293 cells - 32 hour (AID 1224881); further: nearly all actives have a fitted effect of over 40% in size
Outline: (§4)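 Each value comes from one timepoint of a single continuous run in which HEK293 cells with CellTox Green were exposed to compound for up to 40 h at 37 C, dye fluorescence rising with cell death.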

[6] = A CellTox Green Cytotoxicity Assay to monitor cytotoxicity in HepG2 cells - 0 hour (AID 1224882); further: nearly all actives have a fitted effect of over 35% in size
Outline: as §2

[7] = A CellTox Green Cytotoxicity Assay to monitor cytotoxicity in HEK293 cells - 8 hour (AID 1224884); further: nearly all actives have a fitted effect of over 35% in size
Outline: as §4

[8] = qHTS RealTime-Glo MT Cell Viability Assay in HepG2 cells - 16 hour (AID 1224885); further: nearly all actives have a fitted effect of over 50% in size
Outline: as §1

[9] = qHTS RealTime-Glo MT Cell Viability Assay in HEK293 cells - 24 hour (AID 1224886); further: top concentration of the series differs between compounds; nearly all actives have a fitted effect of over 50% in size
Outline: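 Homogeneous bioluminescent viability format in HEK293 cells (600 cells/well). Following 5 h at 37 C/5% CO2, 23 nL compound was pintooled; the signal was measured repeatedly during 40 h incubation.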

[10] = qHTS RealTime-Glo MT Cell Viability Assay in HEK293 cells - 8 hour (AID 1224887); further: top concentration of the series differs between compounds; nearly all actives have a fitted effect of over 50% in size
Outline: as §3

[11] = A CellTox Green Cytotoxicity Assay to monitor cytotoxicity in HEK293 cells - 16 hour (AID 1224888); further: nearly all actives have a fitted effect of over 35% in size
Outline: as §4

[12] = qHTS RealTime-Glo MT Cell Viability Assay in HepG2 cells - 0 hour (AID 1224889); further: nearly all actives have a fitted effect of over 50% in size; further: potency means the concentration at half of the fitted maximal effect
Outline: as §1

[13] = A CellTox Green Cytotoxicity Assay to monitor cytotoxicity in HepG2 cells - 8 hour (AID 1224890); further: nearly all actives have a fitted effect of over 45% in size
Outline: as §2

[14] = qHTS assay to identify small molecule antagonists of the estrogen receptor alpha (ER-alpha) signaling pathway using the BG1 cell line in the presence of 0.1 nM 17-beta-estradiol - cell viability counter screen (AID 1259241); further: nearly all actives have a fitted effect of over 40% in size
Outline: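 CellTiter-Fluor read (30 min, 37C) on ER-alpha/ERE-luc VM7Luc4E2 cells; 22 hr compound treatment; agonist 0.1 nM E2 final; same-well multiplex.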

[15] = qHTS assay to identify small molecule antagonists of the androgen receptor (AR) signaling pathway using the MDA cell line in the presence of 0.5 nM R1881 - cell viability counter screen (AID 1259242); further: nearly all actives have a fitted effect of over 45% in size
Outline: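 Fluorescence from CellTiter-Fluor, which reports protease activity of live cells, was read 30 min after reagent addition to MDA-kb2 cells that had been incubated 16 hr with compound and 0.5 nM R1881.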

[16] = target: Estrogen receptor (Homo sapiens) (UniProt P03372); experiment: qHTS assay to identify small molecule antagonists of the estrogen receptor alpha (ER-alpha) signaling pathway using the BG1 cell line in the presence of 0.1 nM 17-beta-estradiol (AID 1259244); further: nearly all actives have a fitted effect of over 50% in size
Outline: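 Quantitative high-throughput screen in VM7Luc4E2 cells: compound plus 0.1 nM E2 (final), 22 h, 37C, 5% CO2; ONE-Glo added, 30 min room temperature, luminescence measured.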

[17] = qHTS assay to identify small molecule phospholipidosis (PLD) inducers (AID 1259344; active means well fitted curve in the direction sought with a large enough effect; an effect the other way counts as inactive or inconclusive)
Outline: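 HepG2 cells, 900/well, treated with compound plus LipidTOX Red for 24 h at 37 C; amiodarone positive and DMSO negative controls. Fixed with paraformaldehyde/Hoechst, then high-content imaging scored LipidTOX pit count and integrated intensity per well and per cell.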

[18] = qHTS assay to identify small molecule HDAC inhibitors (AID 1259364)
Outline: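 Endogenous HDAC class I/II activity was measured in wild-type HCT-116 cells by HDAC-Glo luminescence after 2 h compound treatment.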

[19] = target: Androgen receptor (Homo sapiens) (UniProt P10275); experiment: qHTS assay to identify small molecule antagonists of the androgen receptor (AR) signaling pathway using the MDA cell line in the presence of 0.5 nM R1881 (AID 1259243); further: nearly all actives have a fitted effect of over 50% in size; further: potency means the concentration at half of the fitted maximal effect
Outline: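 Inhibition of R1881 (0.5 nM final) induced reporter signal was measured in human MDA-kb2 cells; note the MMTV promoter also responds to GR. Exposure lasted 16 hr at 37C.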

[20] = A CellTox Green Cytotoxicity Assay to monitor cytotoxicity in HepG2 cells - 32 hour (AID 1224883); further: nearly all actives have a fitted effect of over 50% in size
Outline: as §2
On the % scale 0 is the no-effect control and ±100 the full control effect.

Sequence of Androgen receptor (Homo sapiens) (P10275 whole entry, looked up): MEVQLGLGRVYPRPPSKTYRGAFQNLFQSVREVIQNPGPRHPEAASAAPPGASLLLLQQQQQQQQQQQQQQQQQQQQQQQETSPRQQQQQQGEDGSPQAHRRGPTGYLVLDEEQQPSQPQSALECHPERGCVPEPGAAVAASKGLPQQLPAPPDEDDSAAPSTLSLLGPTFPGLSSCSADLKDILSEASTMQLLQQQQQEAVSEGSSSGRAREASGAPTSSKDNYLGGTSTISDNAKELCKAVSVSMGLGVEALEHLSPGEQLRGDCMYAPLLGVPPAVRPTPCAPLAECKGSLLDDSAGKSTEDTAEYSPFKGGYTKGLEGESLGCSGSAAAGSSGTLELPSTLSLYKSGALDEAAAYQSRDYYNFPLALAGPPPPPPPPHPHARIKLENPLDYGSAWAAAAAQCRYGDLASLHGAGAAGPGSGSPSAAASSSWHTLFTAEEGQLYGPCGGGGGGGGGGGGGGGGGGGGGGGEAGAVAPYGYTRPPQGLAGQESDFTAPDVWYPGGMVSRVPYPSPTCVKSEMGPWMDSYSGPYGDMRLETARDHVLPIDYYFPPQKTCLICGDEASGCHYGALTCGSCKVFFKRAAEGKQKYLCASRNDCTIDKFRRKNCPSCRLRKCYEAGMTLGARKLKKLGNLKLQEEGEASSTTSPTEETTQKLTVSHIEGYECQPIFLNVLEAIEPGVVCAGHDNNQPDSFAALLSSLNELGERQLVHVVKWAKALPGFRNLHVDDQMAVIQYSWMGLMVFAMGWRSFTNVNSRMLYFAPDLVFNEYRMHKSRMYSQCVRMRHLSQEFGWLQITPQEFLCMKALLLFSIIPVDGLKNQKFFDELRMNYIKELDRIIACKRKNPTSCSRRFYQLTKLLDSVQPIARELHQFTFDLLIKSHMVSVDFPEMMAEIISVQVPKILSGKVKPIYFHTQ
Sequence of Estrogen receptor (Homo sapiens) (P03372 whole entry, looked up): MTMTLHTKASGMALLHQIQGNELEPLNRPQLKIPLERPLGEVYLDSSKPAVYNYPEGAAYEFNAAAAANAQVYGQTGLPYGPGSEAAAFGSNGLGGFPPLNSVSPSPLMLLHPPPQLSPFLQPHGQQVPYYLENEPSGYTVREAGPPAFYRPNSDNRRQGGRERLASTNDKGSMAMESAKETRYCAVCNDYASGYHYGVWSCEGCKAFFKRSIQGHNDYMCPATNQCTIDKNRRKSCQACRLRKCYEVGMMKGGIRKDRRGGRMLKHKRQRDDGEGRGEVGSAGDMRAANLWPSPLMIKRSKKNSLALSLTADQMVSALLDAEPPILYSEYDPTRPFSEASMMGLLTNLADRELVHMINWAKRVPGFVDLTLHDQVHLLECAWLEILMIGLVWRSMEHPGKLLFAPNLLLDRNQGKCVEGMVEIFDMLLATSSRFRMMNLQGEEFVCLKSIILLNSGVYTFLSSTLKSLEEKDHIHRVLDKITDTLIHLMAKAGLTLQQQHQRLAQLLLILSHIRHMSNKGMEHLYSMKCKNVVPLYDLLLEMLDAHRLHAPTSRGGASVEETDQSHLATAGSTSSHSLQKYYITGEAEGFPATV

Cc1ccc(S(=O)(=O)NC(=O)NN2CC3CCCC3C2)cc1 (configuration not stated)
inactive: outcome [1] | Potency [2] | Potency [3] | Potency [4] | Potency [5] | Potency [6] | Potency [7] | outcome [8] | outcome [9] | outcome [10] | Potency [11] | Potency [12] | Potency [13] | outcome [14] | outcome [15] | outcome [16] | Potency [17] | Potency [18]

O=C(O)CCCCCCCCCC(=O)O
inactive: outcome [1] | Potency [2] | Potency [3] | Potency [4] | Potency [5] | Potency [6] | Potency [7] | outcome [8] | outcome [9] | outcome [10] | Potency [11] | Potency [12] | Potency [13] | outcome [14] | outcome [15] | Potency [19] | outcome [16] | Potency [18]

CNC(C)=O
inactive: outcome [1] | Potency [2] | Potency [3] | Potency [4] | Potency [5] | Potency [6] | Potency [7] | outcome [8] | outcome [9] | outcome [10] | Potency [11] | Potency [12] | Potency [13] | outcome [14] | outcome [15] | outcome [16]

O=C(c1ccccc1)c1cccc(O)c1
inactive: outcome [1] | Potency [2] | Potency [3] | Potency [4] | Potency [5] | Potency [6] | Potency [20] | outcome [8] | outcome [9] | Potency [11] | Potency [12] | Potency [13] | outcome [14] | outcome [15] | outcome [16] | Potency [18]
active: Potency [19] 27.7 µM

O=Cc1ccc(C(=O)O)cc1
inactive: outcome [1] | Potency [2] | Potency [3] | Potency [4] | Potency [5] | Potency [6] | Potency [7] | outcome [8] | outcome [9] | outcome [10] | Potency [11] | Potency [12] | Potency [13] | outcome [14] | outcome [15] | outcome [16] | Potency [18]

CCCc1ccc(O)c(OC)c1
inactive: outcome [1] | Potency [2] | Potency [3] | Potency [4] | Potency [5] | Potency [6] | Potency [20] | outcome [8] | outcome [9] | outcome [10] | Potency [11] | Potency [12] | Potency [13] | outcome [15] | outcome [16]

COCc1nnc(-c2ccc[n+]([O-])c2)n1-c1c(Cl)c(Cl)cc2[nH]c(=O)c(=O)[nH]c12
inactive: outcome [1] | Potency [2] | Potency [3] | Potency [4] | Potency [5] | Potency [6] | Potency [20] | outcome [8] | outcome [9] | outcome [10] | Potency [11] | Potency [12] | Potency [13] | outcome [15] | Potency [19] | outcome [16] | Potency [18]

CCOCCOCCOC(C)=O
inactive: outcome [1] | Potency [2] | Potency [3] | Potency [4] | Potency [5] | Potency [6] | Potency [20] | outcome [8] | outcome [9] | outcome [10] | Potency [11] | Potency [12] | Potency [13] | outcome [14] | outcome [15] | Potency [18]

C/C=C(\C)C(=O)OC/C=C(\C)CCC=C(C)C
inactive: outcome [1] | Potency [2] | Potency [3] | Potency [4] | Potency [5] | Potency [6] | Potency [7] | outcome [8] | outcome [9] | outcome [10] | Potency [11] | Potency [12] | Potency [13] | outcome [14] | outcome [15] | outcome [16] | Potency [18]

CC(=O)OC1CCC(C(C)(C)C)CC1 (configuration not stated)
inactive: outcome [1] | Potency [2] | Potency [3] | Potency [4] | Potency [5] | Potency [6] | Potency [20] | outcome [8] | outcome [9] | outcome [10] | Potency [11] | Potency [12] | Potency [13] | outcome [15] | Potency [19] | outcome [16] | Potency [18]

NC[C@H]1O[C@H](O[C@H]2[C@H](O)[C@@H](O[C@H]3O[C@H](CO)[C@@H](O)[C@H](N)[C@H]3O)[C@H](N)C[C@@H]2N)[C@H](N)[C@@H](O)[C@@H]1O
inactive: activity change, negative = cytotoxic [1] 3.63% [at 15.8 µM] | cytotoxicity [2] -0.281% [at 15.8 µM] | cytotoxicity increase [3] -4.11% [at 15.8 µM] | activity change, negative = cytotoxicity [4] -0.44% [at 15.8 µM] | cytotoxicity increase [5] -0.0128% [at 15.8 µM] | cytotoxicity [6] 1.75% [at 15.8 µM] | cytotoxicity increase [7] 1.34% [at 15.8 µM] | activity change, negative = cytotoxic [8] 3.1% [at 15.8 µM] | activity change, negative = cytotoxicity [9] 5.12% [at 15.8 µM] | activity change, negative = cytotoxicity [10] 14.7% [at 15.8 µM] | activity change [11] 2% [at 15.8 µM, hits give high values] | activity change, negative = cytotoxicity [12] 5.28% [at 15.8 µM] | cytotoxicity increase [13] 0.922% [at 15.8 µM] | activity change, negative = cytotoxicity [14] 2.9% [at 19 µM] | viability change, negative = cytotoxic [15] -0.928% [at 19 µM] | Potency [17] | activity change, negative = inhibition [18] 0.718% [at 19 µM]

O=Cc1ccccc1S(=O)(=O)O
inactive: outcome [1] | Potency [2] | Potency [3] | Potency [4] | Potency [5] | Potency [6] | Potency [7] | outcome [8] | outcome [9] | Potency [11] | Potency [12] | Potency [13] | outcome [14]

C=CCCCCCCCCOC(C)=O
inactive: outcome [1] | Potency [2] | Potency [3] | Potency [4] | Potency [5] | Potency [6] | Potency [7] | outcome [8] | outcome [9] | outcome [10] | Potency [11] | Potency [12] | Potency [13] | outcome [14] | outcome [16]

CC(C)(C)OC=O
inactive: outcome [1] | Potency [2] | Potency [3] | Potency [4] | Potency [5] | Potency [6] | Potency [7] | outcome [8] | outcome [9] | outcome [10] | Potency [11] | Potency [12] | Potency [13] | outcome [14] | outcome [15] | Potency [18]

CC(C)C[P+](C)(CC(C)C)CC(C)C
inactive: outcome [1] | Potency [2] | Potency [3] | Potency [4] | Potency [6] | Potency [20] | Potency [7] | outcome [8] | outcome [10] | Potency [11] | Potency [12] | Potency [13] | outcome [14] | outcome [15] | outcome [16]

CC(=O)OCC(=O)[C@@]1(O)CC[C@H]2[C@@H]3CCC4=CC(=O)C=C[C@]4(C)[C@H]3[C@@H](O)C[C@@]21C
inactive: Potency [2] | Potency [3] | Potency [5] | Potency [6] | Potency [20] | Potency [7] | outcome [8] | outcome [9] | outcome [10] | Potency [11] | Potency [13] | outcome [14] | outcome [15] | outcome [16] | Potency [17] | Potency [18]
active: Potency [4] 21.3 µM | Potency [12] 10.7 µM
